From PubChem BioAssay (EPA / NIEHS)
Active and inactive are the calls of the source. How the source made its calls: active means hit-call score of the fitted dose curve at least 0.9, where 1 is the maximum; inactive means score below 0.9.

Legend:
[1] = ATG_GLI_CIS: Attagene CIS-FACTORIAL HepG2 Assay for human Zinc Finger Protein GLI1 (AID 2282945); conditions: HepG2, Attagene cis-factorial reporter mRNA, GLI element; actives raise or lower the signal
In short: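 Transiently transfected HepG2 cells report endogenous transcription factor activity via cis-element-driven reporter units. After 24 h compound exposure, reporter mRNA was measured by RT-PCR with capillary electrophoresis; bidirectional fitting against DMSO baseline.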

[2] = ATG_GRE_CIS: Attagene CIS-FACTORIAL HepG2 Assay for human Glucocorticoid Response Elements (GRE) (AID 2282947); conditions: HepG2 GRE cis-reporter, Attagene multiplex mRNA; actives raise or lower the signal
In short: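 Fluorescence intensity of reporter-specific cDNA fragments, separated by capillary electrophoresis, provides the signal. Constructs carry cis-regulating promoters in transiently transfected HepG2 liver cells; 24 h incubation; fitting is bidirectional against DMSO.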

[3] = ATG_ISRE_CIS: Attagene CIS-FACTORIAL HepG2 Assay for human Interferon Regulatory Factor 1 (IRF1) binding to an Interferon-Stimulated Response Element (ISRE) (AID 2282948); conditions: HepG2 ISRE cis-reporter (Attagene), mRNA transcription readout; actives raise or lower the signal
In short: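 Read-out: fluorescent RT-PCR products resolved by capillary electrophoresis, reporting endogenous transcription factor activity via ISRE-driven reporter mRNA in transfected HepG2 cells dosed for 24 h; gain or loss fitted relative to DMSO.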

[4] = ATG_M_06_CIS: Attagene CIS-FACTORIAL HepG2 Assay for M06 Transcription Factor (Internal Marker) (AID 2282950); conditions: HepG2 Attagene CIS-FACTORIAL M06 internal marker reporter; actives raise or lower the signal
In short: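 HepG2 liver cells, 24 h exposure. Reporter transcripts from transfected cis-element constructs quantified by RT-PCR/capillary electrophoresis fluorescence. Bidirectional curve fit against DMSO.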

[5] = biological target: Hypoxia-inducible factor 1-alpha (Homo sapiens) (UniProt Q16665); assay: ATG_HIF1a_CIS: Attagene CIS-FACTORIAL HepG2 Assay for human Hypoxia Inducible Factor 1 (HIF1A) (AID 2282951); conditions: HepG2 Attagene cis-factorial HIF1a reporter transcription; actives raise or lower the signal
Sequence of Hypoxia-inducible factor 1-alpha (Homo sapiens) (Q16665 whole entry, looked up): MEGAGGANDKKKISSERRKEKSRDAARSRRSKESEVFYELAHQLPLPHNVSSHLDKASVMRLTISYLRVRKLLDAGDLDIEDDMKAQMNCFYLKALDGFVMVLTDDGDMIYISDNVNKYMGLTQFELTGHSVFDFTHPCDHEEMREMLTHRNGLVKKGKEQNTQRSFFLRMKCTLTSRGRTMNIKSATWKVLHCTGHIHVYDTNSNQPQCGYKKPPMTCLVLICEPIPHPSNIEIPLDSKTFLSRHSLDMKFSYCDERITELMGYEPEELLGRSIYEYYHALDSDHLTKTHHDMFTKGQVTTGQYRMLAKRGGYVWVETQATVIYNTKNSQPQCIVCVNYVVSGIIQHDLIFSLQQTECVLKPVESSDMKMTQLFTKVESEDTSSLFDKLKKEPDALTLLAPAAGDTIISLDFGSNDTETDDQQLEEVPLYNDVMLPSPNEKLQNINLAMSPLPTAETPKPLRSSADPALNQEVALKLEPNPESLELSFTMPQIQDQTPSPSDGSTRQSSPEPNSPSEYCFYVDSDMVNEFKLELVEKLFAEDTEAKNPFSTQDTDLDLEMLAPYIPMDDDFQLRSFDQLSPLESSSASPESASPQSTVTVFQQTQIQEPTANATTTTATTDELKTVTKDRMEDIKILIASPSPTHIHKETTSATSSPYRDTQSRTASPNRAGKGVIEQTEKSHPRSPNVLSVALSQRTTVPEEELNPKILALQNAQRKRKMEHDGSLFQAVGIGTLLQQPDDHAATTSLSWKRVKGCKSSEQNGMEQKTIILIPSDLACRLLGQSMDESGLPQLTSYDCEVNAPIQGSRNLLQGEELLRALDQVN
In short: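 HepG2 cells transiently transfected with multiple cis-regulated reporter transcription units measure endogenous transcription factor activity. After 24 h exposure, reporter mRNA is quantified by RT-PCR with 6-FAM labelling, HpaI digestion and capillary electrophoresis. Bidirectional fitting against DMSO.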

[6] = biological target: Hepatocyte nuclear factor 6 (Homo sapiens) (UniProt Q9UBC0); assay: ATG_HNF6_CIS: Attagene CIS-FACTORIAL HepG2 Assay for human Hepatocyte Nuclear Factor 6 (HNF6) (AID 2282952); conditions: HepG2 Attagene cis-factorial HNF6 reporter transcription; actives raise or lower the signal
Sequence of Hepatocyte nuclear factor 6 (Homo sapiens) (Q9UBC0 whole entry, looked up): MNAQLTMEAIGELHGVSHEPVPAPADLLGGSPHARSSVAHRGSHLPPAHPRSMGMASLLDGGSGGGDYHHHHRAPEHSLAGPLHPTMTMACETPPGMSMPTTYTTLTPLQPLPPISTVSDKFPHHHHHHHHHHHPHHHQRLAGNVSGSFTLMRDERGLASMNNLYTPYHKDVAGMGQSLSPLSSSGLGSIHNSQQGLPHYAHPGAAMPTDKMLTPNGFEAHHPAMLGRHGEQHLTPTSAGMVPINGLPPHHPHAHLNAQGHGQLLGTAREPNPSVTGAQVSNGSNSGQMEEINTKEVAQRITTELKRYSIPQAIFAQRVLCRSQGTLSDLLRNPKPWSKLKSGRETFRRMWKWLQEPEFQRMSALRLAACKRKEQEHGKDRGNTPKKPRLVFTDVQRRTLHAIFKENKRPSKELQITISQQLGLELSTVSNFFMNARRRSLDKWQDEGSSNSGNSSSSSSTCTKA
In short: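 Endogenous factor activity read in transiently transfected HepG2 via promoter-regulated reporter transcripts. RNA harvested 24 h post-dosing, reverse-transcribed, PCR-amplified, FAM-labelled, HpaI-digested and resolved by capillary electrophoresis; fitted in both directions against DMSO.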

[7] = biological target: Heat shock factor protein 1 (Homo sapiens) (UniProt Q00613); assay: ATG_HSE_CIS: Attagene CIS-FACTORIAL HepG2 Assay for human Heat Shock Transcription Factor 1 (HSE) (AID 2282953); conditions: HepG2 HSE cis-reporter, Attagene RNA transcription; actives raise or lower the signal
Sequence of Heat shock factor protein 1 (Homo sapiens) (Q00613 whole entry, looked up, the tested form may be a part): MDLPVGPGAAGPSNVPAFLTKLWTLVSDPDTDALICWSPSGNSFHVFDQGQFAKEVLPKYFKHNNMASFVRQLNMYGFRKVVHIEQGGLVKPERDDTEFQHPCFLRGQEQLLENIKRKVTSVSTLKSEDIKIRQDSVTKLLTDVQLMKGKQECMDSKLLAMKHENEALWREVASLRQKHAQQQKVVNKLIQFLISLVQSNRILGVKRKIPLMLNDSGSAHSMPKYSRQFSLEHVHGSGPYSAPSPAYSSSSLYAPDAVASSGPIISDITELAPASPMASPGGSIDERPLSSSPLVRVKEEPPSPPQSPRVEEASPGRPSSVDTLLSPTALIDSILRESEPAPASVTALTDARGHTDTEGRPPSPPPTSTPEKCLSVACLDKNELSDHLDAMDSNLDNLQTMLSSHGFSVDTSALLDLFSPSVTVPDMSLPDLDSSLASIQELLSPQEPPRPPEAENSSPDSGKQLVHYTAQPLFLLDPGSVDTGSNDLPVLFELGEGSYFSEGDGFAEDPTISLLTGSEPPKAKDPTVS
In short: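 Endogenous transcription factor activity captured via cis-promoter reporter units transfected into HepG2; treatment lasted 24 h. Fluorescence intensity of reporter fragments analysed with bidirectional curve fitting, DMSO baseline.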

[8] = ATG_MRE_CIS: Attagene CIS-FACTORIAL HepG2 Assay for human Metal Responsive Element (MRE) (AID 2282954); conditions: HepG2 MRE cis-reporter transcription, Attagene multiplex; actives raise or lower the signal
In short: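 Measured here is mRNA induction from an MRE cis-element reporter in HepG2 after 24 h, quantified by fluorescence of labelled RT-PCR products on capillary electrophoresis; gain- and loss-of-signal fits use DMSO as baseline.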

[9] = biological target: Paired box protein Pax-6 (Homo sapiens) (UniProt P26367); assay: ATG_Pax6_CIS: Attagene CIS-FACTORIAL HepG2 Assay for human Paired Box 6 (PAX6) (AID 2282956); conditions: HepG2 CIS-FACTORIAL PAX6 reporter transcription, RNA readout; actives raise or lower the signal
Sequence of Paired box protein Pax-6 (Homo sapiens) (P26367 whole entry, looked up): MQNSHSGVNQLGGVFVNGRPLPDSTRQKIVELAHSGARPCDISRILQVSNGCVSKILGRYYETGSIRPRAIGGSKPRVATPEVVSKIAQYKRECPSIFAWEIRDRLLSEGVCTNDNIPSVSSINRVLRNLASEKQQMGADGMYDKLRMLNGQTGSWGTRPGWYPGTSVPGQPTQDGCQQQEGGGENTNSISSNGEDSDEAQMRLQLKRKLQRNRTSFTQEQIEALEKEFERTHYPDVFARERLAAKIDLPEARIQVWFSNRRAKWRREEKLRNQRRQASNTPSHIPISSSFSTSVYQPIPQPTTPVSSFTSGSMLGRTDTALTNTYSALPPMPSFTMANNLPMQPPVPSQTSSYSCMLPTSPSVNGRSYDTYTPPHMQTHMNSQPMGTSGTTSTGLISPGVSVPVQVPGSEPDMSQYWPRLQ
In short: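 Readout: reporter transcript fluorescence after RT-PCR and capillary electrophoresis. Cells: HepG2, transiently transfected with cis-regulated MRTUs. Exposure 24 h. Gain or loss of signal fitted bidirectionally relative to DMSO.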

[10] = ATG_PXRE_CIS: Attagene CIS-FACTORIAL HepG2 Assay for human Pregnane X Receptor Element (PXRE) (AID 2282957); conditions: HepG2 Attagene CIS-FACTORIAL PXRE reporter, mRNA; actives raise or lower the signal
In short: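 Reporter transcripts under endogenous PXR-responsive cis-regulation quantified from total RNA of transfected HepG2 cells 24 h post-dosing, via RT-PCR with fluorescent primer extension and capillary electrophoresis. Gain or loss of signal fitted against DMSO baseline.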

[11] = ATG_PPRE_CIS: Attagene CIS-FACTORIAL HepG2 Assay for human Peroxisome Proliferator-activated Response Element (PPRE) (AID 2282958); conditions: HepG2 PPRE cis-element reporter, Attagene transcription factor profiling; actives raise or lower the signal
In short: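 HepG2 cells are transiently transfected with multiplexed cis-promoter reporter units to report endogenous PPAR activity. After 24 h dosing, reporter mRNA is read by RT-PCR and capillary electrophoresis. Fitting is bidirectional against DMSO.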

[12] = ATG_RORE_CIS: Attagene CIS-FACTORIAL HepG2 Assay for human RAR-related Orphan Receptor Element (RORE) (AID 2282959); conditions: HepG2 Attagene cis-factorial RORE reporter, mRNA; actives raise or lower the signal
In short: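 HepG2 cells carrying transiently transfected cis-regulated reporter units; RORE-driven reporter mRNA quantified 24 h post-dosing by RT-PCR, 6-FAM primer extension, HpaI digestion and capillary electrophoresis. Bidirectional fit versus DMSO.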

[13] = ATG_Sox_CIS: Attagene CIS-FACTORIAL HepG2 Assay for human SRY-box transcription factor (SOX) (AID 2282960); conditions: HepG2 Attagene cis-factorial SOX reporter, mRNA; actives raise or lower the signal
In short: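 HepG2 cells transiently transfected with multiple cis-regulated reporter units, then dosed for 24 h. Reporter mRNA quantified by RT-PCR, fluorescent labelling, HpaI digestion and capillary electrophoresis; bidirectional fit versus DMSO.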

[14] = biological target: Transcription factor Sp1 (Homo sapiens) (UniProt P08047); assay: ATG_Sp1_CIS: Attagene CIS-FACTORIAL HepG2 Assay for human Specificity Protein 1 (Sp1) (AID 2282961); conditions: HepG2 Sp1 cis-reporter transcription, actives raise or lower the signal
Sequence of Transcription factor Sp1 (Homo sapiens) (P08047 whole entry, looked up): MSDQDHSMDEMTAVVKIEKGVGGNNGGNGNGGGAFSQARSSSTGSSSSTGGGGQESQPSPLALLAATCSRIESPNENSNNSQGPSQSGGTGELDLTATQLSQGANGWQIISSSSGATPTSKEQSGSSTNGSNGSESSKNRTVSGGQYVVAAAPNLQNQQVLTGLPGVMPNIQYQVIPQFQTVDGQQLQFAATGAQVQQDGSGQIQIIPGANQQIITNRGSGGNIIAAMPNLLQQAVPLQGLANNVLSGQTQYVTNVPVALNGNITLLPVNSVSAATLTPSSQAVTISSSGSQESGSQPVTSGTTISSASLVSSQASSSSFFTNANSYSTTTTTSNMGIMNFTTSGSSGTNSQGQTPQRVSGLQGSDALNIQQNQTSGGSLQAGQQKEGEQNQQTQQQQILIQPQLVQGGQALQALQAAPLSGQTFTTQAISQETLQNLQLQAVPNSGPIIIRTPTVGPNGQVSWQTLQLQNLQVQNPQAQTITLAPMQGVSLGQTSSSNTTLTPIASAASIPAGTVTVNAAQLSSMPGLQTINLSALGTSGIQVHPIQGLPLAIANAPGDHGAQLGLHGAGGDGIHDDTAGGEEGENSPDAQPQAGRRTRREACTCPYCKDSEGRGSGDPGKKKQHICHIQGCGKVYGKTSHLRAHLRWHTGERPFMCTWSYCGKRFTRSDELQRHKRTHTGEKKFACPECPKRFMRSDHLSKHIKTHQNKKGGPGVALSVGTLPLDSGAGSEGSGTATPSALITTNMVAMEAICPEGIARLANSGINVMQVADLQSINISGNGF
In short: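 HepG2 cells transiently transfected with multiplexed cis-regulated reporter constructs, chemical exposure 24 h. Reporter mRNA quantified by RT-PCR with capillary electrophoresis; bidirectional fit relative to DMSO.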

[15] = ATG_SREBP_CIS: Attagene CIS-FACTORIAL HepG2 Assay for human Sterol Regulatory Element Binding (SREBP) (AID 2282962); conditions: HepG2 Attagene cis-factorial SREBP reporter, mRNA; actives raise or lower the signal
In short: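 Readout: fluorescent reporter-transcript peaks resolved by capillary electrophoresis after RT-PCR. Cells were human HepG2 carrying transfected cis-promoter reporter constructs, dosed for 24 h. Gain or loss of signal was fitted against DMSO controls.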

[16] = biological target: Signal transducer and activator of transcription 3 (Homo sapiens) (UniProt P40763); assay: ATG_STAT3_CIS: Attagene CIS-FACTORIAL HepG2 Assay for human Signal Transducer and Activator of Transcription 3 (STAT3) (AID 2282963); conditions: HepG2, Attagene cis-factorial STAT3 reporter transcription; actives raise or lower the signal
Sequence of Signal transducer and activator of transcription 3 (Homo sapiens) (P40763 whole entry, looked up, the tested form may be a part): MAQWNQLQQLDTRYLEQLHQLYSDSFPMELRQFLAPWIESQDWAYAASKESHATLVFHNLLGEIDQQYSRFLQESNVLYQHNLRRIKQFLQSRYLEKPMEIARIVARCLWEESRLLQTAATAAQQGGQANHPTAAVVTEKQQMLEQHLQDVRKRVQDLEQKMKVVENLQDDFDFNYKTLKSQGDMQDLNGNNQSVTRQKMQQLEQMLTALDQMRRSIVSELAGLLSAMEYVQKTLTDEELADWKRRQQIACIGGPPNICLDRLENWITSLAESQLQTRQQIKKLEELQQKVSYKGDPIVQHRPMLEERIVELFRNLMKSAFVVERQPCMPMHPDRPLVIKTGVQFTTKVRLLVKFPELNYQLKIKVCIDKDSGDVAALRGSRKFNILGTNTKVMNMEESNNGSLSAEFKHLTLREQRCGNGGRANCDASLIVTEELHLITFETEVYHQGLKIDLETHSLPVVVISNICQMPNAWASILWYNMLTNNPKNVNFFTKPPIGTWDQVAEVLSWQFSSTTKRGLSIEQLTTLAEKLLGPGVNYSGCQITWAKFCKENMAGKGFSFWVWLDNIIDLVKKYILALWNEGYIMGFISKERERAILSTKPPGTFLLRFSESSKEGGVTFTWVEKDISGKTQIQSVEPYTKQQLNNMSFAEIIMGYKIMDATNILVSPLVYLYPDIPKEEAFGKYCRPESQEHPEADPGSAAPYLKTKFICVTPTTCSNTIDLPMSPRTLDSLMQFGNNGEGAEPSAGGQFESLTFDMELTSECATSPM
In short: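 Fluorescence intensity of 6-FAM-labelled reporter fragments, separated by capillary electrophoresis after RT-PCR, gave the signal. Cells were HepG2 transfected with cis-element reporter units and treated 24 h; fitting was bidirectional relative to DMSO.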

[17] = ATG_M_32_CIS: Attagene CIS-FACTORIAL HepG2 Assay for M32 Transcription Factor (Internal Marker) (AID 2282949); conditions: HepG2 Attagene cis-factorial M32 reporter, mRNA; actives raise or lower the signal;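 further: background control marker of the multiplexed CIS panel rather than a real target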
In short: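 HepG2 transfectants (cis-regulated reporter transcription units) dosed 24 h. Reporter mRNA by RT-PCR plus CE, analysed as gain or loss relative to DMSO.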

[18] = ATG_TA_CIS: Attagene CIS-FACTORIAL HepG2 Assay for human TA Basal Promoter (AID 2282964); conditions: HepG2 Attagene CIS-factorial TA basal promoter reporter; actives raise or lower the signal
In short: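 Fluorescence from labelled RT-PCR reporter fragments, separated by capillary electrophoresis, gives the signal. Cells: HepG2 transiently carrying multiple reporter units, 24 h chemical dosing. Gain or loss relative to DMSO.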

[19] = ATG_PBREM_CIS: Attagene CIS-FACTORIAL HepG2 Assay for human Phenobarbital-responsive Enhancer Module (PBREM) (AID 2282955); conditions: HepG2 PBREM cis-reporter, Attagene multiplexed transcription; actives raise or lower the signal
In short: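 HepG2 cells transiently transfected with multiple cis-regulated reporter units measure endogenous transcription factor activity; 24 h compound exposure. Reporter mRNA quantified by RT-PCR, fluorescent labelling, HpaI digestion and capillary electrophoresis; bidirectional fit versus DMSO.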

Measured: AC50

O=C(O)C1=NN(c2ccc(S(=O)(=O)O)cc2)C(=O)C1
active: [10] 45.8 µM
not listed: [17] | [18] | [19]
inactive: all other assays above

CCCCC/C=C\C=C\C(=O)OCC
active: [1] 64 µM | [3] 56.3 µM | [5] 78.5 µM | [7] 46.7 µM | [8] 55.1 µM | [9] 62.9 µM | [10] 1.51 µM | [11] 4.97 µM | [13] 28.4 µM | [14] 28.7 µM
inactive: [2] | [17] | [6] | [12] | [15] | [16] | [18]

OC[C@H]1O[C@@H](O[C@H]2[C@H](O)[C@@H](O)[C@H](O)O[C@@H]2CO)[C@H](O)[C@@H](O)[C@H]1O
not listed: [5] | [12] | [18]
inactive: all other assays above

N=C1N=C(N)c2ccccc21
active: [3] 74.1 µM | [8] 74.5 µM
not listed: [11] | [13] | [17]
inactive: all other assays above

CC(C)(C)c1cc(CCC(=O)OCCSCCOC(=O)CCc2cc(C(C)(C)C)c(O)c(C(C)(C)C)c2)cc(C(C)(C)C)c1O
not listed: [5] | [13]
inactive: all other assays above

FC(F)(F)c1ccc(Cl)c(Cl)c1
active: [10] 27.9 µM
not listed: [17] | [19]
inactive: all other assays above

OCCCO
not listed: [17] | [19]
inactive: all other assays above

Nc1ccc(O)c(N)c1
not listed: [4] | [5] | [7] | [11] | [13]
inactive: all other assays above

CCCCOCCOCCO
not listed: [4] | [11] | [19]
inactive: all other assays above

CC(C)=CCCC(C)=CC(=O)O
active: [10] 29.8 µM
not listed: [5] | [11] | [18] | [19]
inactive: all other assays above

CC(C)Cc1ccc(C(C)C(=O)O)cc1 (configuration not stated)
active: [11] 34.4 µM
not listed: [5] | [12]
inactive: all other assays above

CCCO
active: [10] 85.4 µM
not listed: [4] | [6] | [19]
inactive: all other assays above

CCCO[Si](OCCC)(OCCC)OCCC
active: [11] 42.2 µM
not listed: [4]
inactive: all other assays above

O=C(O)c1ccc(C(=O)O)c(C(=O)O)c1
not listed: [5] | [9]
inactive: all other assays above

CCOC(=O)COC(=O)c1ccccc1C(=O)OCC
active: [10] 50.1 µM
not listed: [9] | [12] | [17]
inactive: all other assays above

C=CCOC(=O)/C=C\C(=O)OCC=C
inactive: [1] | [2] | [4] | [19] | [11] | [14] | [15] | [16]
active: [3] 19.7 µM | [5] 18.6 µM | [6] 28 µM | [7] 164 µM | [8] 39.5 µM | [9] 26 µM | [10] 20.1 µM | [12] 11.3 µM | [13] 27.6 µM
